This is one part of a sample in which hits are shown more often than they occur.
Pf Dd2 growth: blocks in vitro growth of P. falciparum Dd2; hit rate 4.3% among 120,000; Potency, µM (highest dose often 28.9 µM), for the others: at the highest dose activity, negative = inhibition, hits mostly inhibitors; P. falciparum Dd2 growth, SYBR Green, 72 h; active = well fitted inhibition curve with a large enough effect;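 also: plate controls were DMSO vehicle for no effect and reference drug for full effect; nearly all actives have a fitted effect of over 65% in size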
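Infected erythrocytes (Dd2, 0.3% parasitemia, 2.5% hematocrit final) are added to compound in RPMI-1640/Albumax II medium, grown 72 h at 37C in low oxygen, then lysed with saponin/Triton-X containing SYBR Green and read by fluorescence.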
The depositor's hits bear a star; i = inactive; [ ] = remark or other dose. Potency is read from the fitted curve at half-maximal effect.

SMILES | Pf Dd2 growth
O=[S+]([O-])(c1ccccc1)N1CCCC2(CC(c3cccnc3)=NO2)C1 (centres undefined) | 0.3%
CC(C)(C)OC(=O)N1CCC(c2c(C(=O)N3CCN(c4ccccn4)CC3)cnn2-c2ccc(F)cc2)CC1 | -4.8%
COc1ccc(-c2cn3c(n2)sc2cc(C(=O)Nc4ccc(C)c(Cl)c4)ccc23)cc1 | 6.31µM*
CCN1CCN(C(=O)c2ccc3c(c2)N(Cc2ccc(Cl)cc2)C(=O)c2ccccc2S3=O)CC1 (centres undefined) | 0.501µM*
Cc1ccc([S+](=O)([O-])N2CCC3(CC2)Cc2ccccc2NC3=O)cc1 | 32.1%
CC(C)C[C@@H]1N[C@H](C(=O)O)Cc2cn(Cc3nccn3C)c3cccc1c23 | i
CC(C)NC(=O)NC[C@H]1OC[C@@H](NCc2cccs2)[C@@H]1O | 4.6%[44.1 µM]
CN1CCN(C(=O)c2ccc3c(c2)N(Cc2ccc(F)cc2)C(=O)c2ccccc2S3=O)CC1 (centres undefined) | 3.98µM*
C#CCNC(=O)[C@@H]1Cc2cn(Cc3nccn3C)c3cccc(c23)[C@H](CC(C)C)N1 | 10µM*
CN1CCN(c2ncnc3c2cnn3-c2cccc(Cl)c2)CC1 | i
COc1ccc2nc3n(c2c1)[C@@H](CNCc1ccc(C#N)cc1)COC3 | i
O=C1N(Cc2ccccc2)CCOC12CCN(Cc1cc(F)ccc1F)CC2 | i
O=C1C(N2CCN(S(=O)(=O)c3cc(F)ccc3F)CC2)CCN1Cc1cccnc1 (centres undefined) | -10.1%
COc1ccc(OC)c(NC(=O)c2c(NCc3cccs3)sc3c2CCCCC3)c1 | 8.91µM*
Cc1cc(Cn2cc3c4c(cccc42)[C@H](CC(C)C)N[C@H](C(=O)NCc2ccccn2)C3)no1 | 12.6µM*
CN1C[C@H](NC(=O)c2cnccn2)CCC[C@@H](C(=O)NCc2cc(F)cc(F)c2)CC1=O | i
CC(C)N1C[C@H](O)C[C@H]1c1nnc2n1CCN(C(=O)c1nccc3ccccc13)CC2 | i
CC(=O)c1cc(CN2CCC(CO)(Cc3ccccc3Cl)CC2)cs1 | -10.8%
COCCOCC(=O)NC1CCN(C(=O)N2CC3CC(C2)[C@H]2CCCC(=O)N2C3)CC1 (some centres undefined) | 15.3%
CN(C)c1cccc(C(=O)NC2CCN(c3cc(-c4ccc(Cl)cc4)[nH]n3)C2)c1 (centres undefined) | 7.94µM*
CN1CC(=O)N(c2ccccc2)Cc2c(NCCCc3ccccc3)ncnc21 | 6.31µM*
COc1cccc(Nc2cc3c(cn2)NCCN(Cc2ccccc2)C3)c1 | i
O=C(c1cn(CC2CCCO2)nn1)N1CCN(c2cccc(C(F)(F)F)c2)CC1 (centres undefined) | -21.5%
COc1ccc(C(=O)N2CC(Oc3ccc(F)cc3F)C2)cc1 | 8.5%
COCCNC(=O)c1ccc2c(c1)ncn2-c1cc(C)ccc1OC | -10.8%
SMILES | Pf Dd2 growth
COCCN1CCCN(C(=O)c2cc(C)cc(C)c2)c2ccccc21 | i
CCOc1ccc(-c2cc3c(=O)n(CCNC(=O)c4ccc(OC)cc4)ccn3n2)cc1 | i
CC(=O)NC1(C)CCN(Cc2ccccc2-c2ccccc2Oc2ccccc2)C1 (centres undefined) | 5.01µM*
Cc1ccc(NC(=O)c2ccc3c(c2)N(S(C)(=O)=O)CC3)c(C)c1 | i
CC(=O)NC1(C)CCN(Cc2ccc(-c3cccc4ncccc34)cc2)C1 (centres undefined) | i
CCn1nccc1C(=O)NCCC1CCN(C(=O)Nc2ccccc2)CC1 | 0.8%
Cc1nnc2n1CCC(NC(=O)c1ccsc1)CC2 (centres undefined) | 25.8%
CC(C)CNC(=O)CCC[C@@H]1[C@H]2CCCN3CCC[C@@H](CN1C(=O)c1cccnc1)[C@@H]23 | i
COc1ccc(-c2cc(N3CCCN(C(=O)c4ccc(C)nc4)CC3)n[nH]2)cc1 | i
CC1=C[C@@H](CNC(=O)COCC(=O)O)[C@H](C(C)C)C[C@H]1Cc1nc2ccc(F)cc2[nH]1 | 9.0%[44.1 µM]
Cc1ccc(Nc2nc3nonc3nc2Nc2cccc(C(F)(F)F)c2)cc1Cl | 1.12µM*
Cc1ccc(NC(=O)/C(C#N)=C\c2ccc(Cl)cc2Cl)cc1C | 8.3%
CN1C(=O)CS(=O)(=O)C12CCN(C(=O)c1ccncc1)CC2 | -0.7%
O=C(NCc1nc(-c2cccc(F)c2)c(-c2ccccn2)[nH]1)[C@@H]1C[C@@H](O)CN1 | 13.4%
CS(=O)(=O)N1CCc2ccc(C(=O)Nc3ccc(Oc4ccccc4)cc3)cc21 | -16.2%
Cc1ccc(C2C=C(c3ccccc3)Nc3nc(NS(=O)(=O)c4ccc(C)cc4)nn32)cc1 (centres undefined) | -13.8%
CCN1CCN(c2ccc(C(=O)NCCCc3ccc(OC)cc3)cn2)CC1 | i
CN1C(=O)CO[C@H]2CN(Cc3c[nH]c4ccccc34)C[C@H]21 | i
CNCC(=O)N1CCc2ncnc(N3CCSCC3)c2CC1 | 1.5%
O=C(C1CCOCC1)N1CCc2c(n(Cc3ccccc3)n(-c3ccccc3)c2=O)C1 | 45.8%[44.1 µM]
CNC(=O)[C@@H](c1ccc(Cl)cc1)N1CCC[C@H]1C(=O)N1CCC1 | 3.4%[44.1 µM]
c1ccc(-c2nc(C3CCNC3)no2)cc1 (centres undefined) | 36.6%[5.79 µM]

Screens (PubChem)
